About 83,000 compounds went through this panel and 20% of them were active in at least one assay; those are over-represented in the sample as a whole.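 Cells were grown in 96-well plates and exposed to the test compound at a single concentration for 48 hours; results are reported as percent growth, with values below 10 considered active.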 Unmarked numbers belong to inactive results. Active and inactive are the calls of the source.

The test system of the experiment is BT-549 breast. Nature of the experiment: NCI-60 one-dose screen, 48 h (100 = growth as untreated, 0 = no growth, -100 = all killed). The following applies: 10 µM unless noted. The protocol:
Growth inhibition of the BT-549 human tumor cell line is measured as a screen for anti-cancer activity. Cells are grown in 96 well plates and exposed to the test compound for 48 hours. Compounds are tested at a single concentration, which is 10^-5 M for most compounds. The reported endpoint is percent growth (GI% or GIPRCNT), where numbers from 0 - 100% represent growth inhibition, and numbers from -100% - 0 represent cell death. For example, a value of 40 represents 60% growth inhibition. A value of 0 means no net growth occurred over the course of the experiment. A value of -40 indicates 40% of cells at the beginning of the experiment died by the end of the experiment. A value of -100 means all cells are dead at the end of the experiment.
NCI-60 Human Tumor Cell Lines Screen was performed using the standard one-dose NCI protocol, which is described in more detail at https://dtp.cancer.gov/discovery_development/nci-60/default.htm.
Compounds with GIPRCNT values below 10 were considered active. Activity score was based on GIPRCNT using the following formula: […]
Score is 0 for GIPRCNT values of 100 or above, 50 for GIPRCNT values of 0, and 100 for GIPRCNT values of -100.
With `O=C(O)CCCN1C(=O)C2C3CCC(C3)C2C1=O` (stereo not given), the growth was 107%.
In the case of `COc1ccc(C2=C(c3cccc(OC)c3)C(=O)c3ccc(C)nc3C2=O)cc1`, the growth was 57.5%.
To `O=C(Nc1ccc(C23CC4CC(CC(c5ccccc5)(C4)C2)C3)cc1)c1cccs1` belongs 68.9%; to `Cc1nc(Nc2ccccn2)sc1C(=O)/C=C/c1ccc(Cl)cc1`, 19%.
For `Cn1cc(-c2ccc3ncc(-c4ccc(CC(=O)Nc5cc(C(C)(C)C)no5)cc4)nc3c2)cn1`, the growth was 55.4%.
Regarding `COc1ccccc1C1=C(Br)C(=O)c2nc(C)ccc2C1=O`, the growth is 90.4%.
For `Cc1ccc(Nc2nc(N)c3ccccc3n2)cc1Cl`, the growth was 85.8%.
Then `CCOC(=O)c1cc2c(n1Cc1ccccc1)-c1oncc1CCC2`, with 101%.
Then `O=C1OC(c2ccccc2)(c2ccccc2)c2ccsc21`, with 104%; and `Clc1ccc(-c2nnc(COc3ccc(C4=NNC(c5ccco5)C4)cc3)o2)cc1` (stereo not given), with 81.6%.
Then `O=C(CN1C=NC2C(N3CCOCC3)=NC=NC21)c1cccc2ccccc12` (stereo not given), with 109%; and `COc1cccc2cc(N(C)c3nc(C)nc4ccsc34)ccc12`, with 13.3%.
As to `CCOC(=O)c1sc(-c2ccc(OS(=O)(=O)c3ccccc3[N+](=O)[O-])c(C=O)c2)nc1C`, the growth is 47.7%.
To `Nc1nc(N)c2c(n1)NC1(C=C(O)c3ccccc31)C1=C(N2)c2ccccc2C1=O` (stereo not given) belongs 112%.
Then `CCCC(=O)CC(C)=O.CCCC(=O)CC(C)=O.[Cu]`, with 111%; and `O=c1oc2ccc(Br)cc2c(=O)n1-c1ccc(Br)cc1F`, with -19.4% (active).
Then `CCCN1C(=O)N(CCC)C2C1NN=c1s/c(=C3\C(=O)N(C(C)C)c4ccccc43)c(=O)n12` (stereo not given), with 47.7%; and `Nc1ncnc(N)c1NC(=O)c1ccc(OCc2ccccc2)cc1`, with 107%.
`CCOC(=O)c1c2c(c(C)n1Cc1ccc(OC)cc1)-c1oncc1CC2`: the growth is 104%.
Then `COc1ccc(C2NCCc3c2[nH]c2ccccc32)cc1CN1CCN(c2ccc(F)cc2)CC1` (stereo not given), with 69.7%; and `O=C(Nc1ccc(N2CCNCC2)cc1)c1[nH]ncc1Nc1cc(Oc2ccccc2)ncn1`, with 17.5%.
Then `CC/C=C\C[C@H](O)C/C=C1/C(=O)C=C[C@@H]1C/C=C\CCCC(=O)OCCS(=O)(=O)c1ccccc1`, with 2.95% (active).
Then `c1ccc2cc3c(Nc4ccc(N5CCOCC5)cc4)ccnc3cc2c1`, with 99.3%; and `CN(C)c1ccc(/C=C/c2ccnc3c(O)cccc23)cc1`, with 17.8%.
Turning to `CCOc1ccc(-c2nonc2NC(=O)c2cccc(C)c2)cc1OCC`, the growth is 66.8%.
`CCCCc1ccc(NS(=O)(=O)c2cc3c4c(c2)CCN4C(=O)CC3)cc1`: the growth was 0.335% (active).
To `COc1ccc(OC)c(NC(=O)/C(C#N)=C/c2ccco2)c1` belongs 84.5%; to `COC(=O)/C(=C\c1c(-c2ccccc2)[nH]c2ccccc12)S(C)(=O)=O`, 45.7%; to `COc1ccc(Br)c(/C=C2\SC(=Nc3ccc(O)cc3)NC2=O)c1`, 83.5%.
Then `COc1cc(/C=C/C(=O)c2ccc(Nc3nc(NCCO)nc(N4CCOCC4)n3)cc2)cc(OC)c1OC`, with 33.5%; and `CCOC(=O)C(CC(=O)O)=C(C(=O)OCC)C(=O)OCC`, with 122%; and `Oc1c(CN2CCN(c3ccccc3F)CC2)cc(Br)c2cccnc12`, with -53.8% (active).
Then `COc1cc(C2C3=C(COC3=O)N(CCO)c3cc4c(cc32)CCC4)cc(OC)c1O` (stereo not given), with -7.32% (active).
On to `CCN(CC)c1cc(C)c2cc(NC(=O)c3cccc(OC)c3)ccc2n1`, for which the growth was 80.9%.
Then `CC(C)Cn1c2c(c(=S)[nH]c1=O)CCC2`, with 108%.
To `CN1CCN(Cc2ccc(NC(=O)c3[nH]ncc3Nc3cc(OC4CCCC4)ncn3)cc2)CC1` belongs 12.5%; to `CCOC(=O)C1=C(C)N=c2s/c(=C\c3cc(Cl)ccc3O)c(=O)n2C1c1ccc(OC)cc1` (stereo not given), 102%.
Turning to `COc1ccc(C2C3=C(COC3=O)N(CCO)c3cc4c(cc32)CCC4)cc1OC` (stereo not given), the growth is 29.2%.
Then `Cc1ccc2c(n1)C(=O)C(Oc1ccc(Br)cc1)=CC2=O`, with 86.5%.
For `CCc1ccc(CNCC(O)c2ccccc2)cc1` (stereo not given), the growth was 90.1%.

The values are drawn from PubChem BioAssay (NCI).
